Test results as given in PubChem BioAssay.
A number with no mark means an inactive call. How the calls were made is not given here.

Molecular target: Pantothenate synthetase (Mycobacterium tuberculosis (strain ATCC 25618 / H37Rv)) (UniProt P9WIL5)
Test: Coupled enzyme confirmation of inhibitors against recombinant Mtb PanC (AID 375);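 further: 0% = full reaction with vehicle and 100% = no enzyme background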
Settings: coupled enzyme assay; at 10 µM, hits give high values

Chain of Pantothenate synthetase (Mycobacterium tuberculosis (strain ATCC 25618 / H37Rv)) (P9WIL5 whole entry, looked up): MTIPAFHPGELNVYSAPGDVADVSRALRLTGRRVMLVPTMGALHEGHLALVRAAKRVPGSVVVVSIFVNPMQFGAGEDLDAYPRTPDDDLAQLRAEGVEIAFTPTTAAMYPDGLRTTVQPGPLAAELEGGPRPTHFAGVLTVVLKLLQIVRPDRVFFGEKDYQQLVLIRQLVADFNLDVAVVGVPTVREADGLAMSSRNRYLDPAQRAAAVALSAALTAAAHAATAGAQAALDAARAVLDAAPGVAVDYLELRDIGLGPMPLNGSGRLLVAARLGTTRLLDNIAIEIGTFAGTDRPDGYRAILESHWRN

Row | Compound | inhibition [%]
1 | Cc1nn(CC(O)Cn2c3c(c4ccccc42)CCN(C)C3=O)c(C)c1Br (stereo not drawn) | 7
2 | COC(=O)Cn1c2ccccc2c2nc(C)sc21 | 0
3 | CCn1cc(C(=O)N2CCOCC2)c(=O)c2cc(S(=O)(=O)N(C)C3CCCCC3)ccc21 | 0
4 | CCC(=O)Oc1ccc(/C(CC)=C(\CC)c2ccc(OC(=O)CC)cc2)cc1 | 0
5 | COc1ccccc1NC(=O)N(Cc1ccccc1)c1ccccn1 | 6
6 | CCOc1ccccc1OCCCCN1CCCC1 | 9
7 | O=C(CSc1nnc(Cc2ccccc2)n1C1CCCCC1)N1CCOCC1 | 3
8 | Cc1ccccc1NC(=O)C1Cc2ccccc2C(=O)O1 (stereo not drawn) | 0
9 | CCc1ccc(CN(C)CCc2ccccn2)cc1 | 1
10 | Cc1ccc(CS(=O)(=O)Cc2ccc(C(=O)NCc3ccccn3)o2)cc1 | 0
11 | CCN1CCN(CCNC(=O)c2cn(C(C)c3ccccc3F)nn2)CC1 (stereo not drawn) | 0
12 | COc1ccc(CCNC(=O)c2cnc3scc(C)n3c2=O)cc1OC | 0
13 | NC(=O)c1ccsc1NC(=O)COC(=O)Cc1ccsc1 | 3
14 | Cn1c(NCc2cccc(Br)c2)nc2ccccc21 | 1
15 | COc1cc2c(cc1OC)C(C)N(C(=O)c1cc3n(n1)C(C(F)(F)F)CC(c1ccco1)N3)CC2 (stereo not drawn) | 6
16 | O=C1CCC(C(=O)N(Cc2ccco2)C2(C(=O)NC3CCCC3)CCCCC2)N1 (stereo not drawn) | 0
17 | Cc1nnc(SCC(=O)NCc2ccc3c(c2)OCO3)s1 | 5
18 | FC(F)(F)C(F)(F)C(F)(F)c1nnc2ccc(N3CCOCC3)nn12 | 3
19 | CC(C)CCn1c(SCC#N)nc2c(sc3ccccc32)c1=O | 2
20 | Cc1ccc(-c2cc(C(F)F)nc(N3CCC(C)CC3)n2)cc1 | 6
21 | Cc1ccc2cc(C(c3nnnn3CC3CCCO3)N3CCCC4(CCCCC4)C3)c(=O)[nH]c2c1 (stereo not drawn) | 0
22 | C(=N/n1c2ccccc2c2ccccc21)/c1ccco1 | 0
23 | COC(=O)c1c(NC(=O)CCc2ccc(C)o2)sc(C)c1C | 1
